Assay outcomes from PubChem.
A selection: hits, their analogues and other compounds. The true share with any hit is near 28%.
CYP2C19 activ: increases human CYP2C19 enzyme activity | 96,000 tested, under 10 active | activation factor at 5 µM | recombinant CYP2C19, luciferin-H EGE luminescence; hits give high values; 0 = fully inhibited enzyme, 1 = untreated enzyme | P33261 | AID 1025;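 active = activation factor of at least 2 at 5 µM in the primary screen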;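 also: 0 = wells with 2.5 mM tranylcypromine and 1 = vehicle-only wells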
CYP2C19 inh: blocks human cytochrome P450 2C19; 21% of 96,000 active; AID 778; inhibition, % at 5 µM; CYP2C19 Supersomes, luciferin-H EGE luminescence, 30 min;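 active = CYP2C19 inhibition above a set limit at 5 µM in the primary screen, cut at about 50% in these data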;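 also: plate controls were negative control wells for no effect and 2.5 mM tranylcypromine positive control for full effect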
CYP2C9 inhib: human CYP2C9 inhibition; CYP2C9 Supersomes, luciferin-H conversion, luminescence; P11712; inhibition, % at 5 µM; 20% of 96,000 active;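 active = blocking of liver enzyme CYP2C9 beyond about 50% at 5 µM, limit read from the data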
Target sequence (P11712 whole entry, looked up): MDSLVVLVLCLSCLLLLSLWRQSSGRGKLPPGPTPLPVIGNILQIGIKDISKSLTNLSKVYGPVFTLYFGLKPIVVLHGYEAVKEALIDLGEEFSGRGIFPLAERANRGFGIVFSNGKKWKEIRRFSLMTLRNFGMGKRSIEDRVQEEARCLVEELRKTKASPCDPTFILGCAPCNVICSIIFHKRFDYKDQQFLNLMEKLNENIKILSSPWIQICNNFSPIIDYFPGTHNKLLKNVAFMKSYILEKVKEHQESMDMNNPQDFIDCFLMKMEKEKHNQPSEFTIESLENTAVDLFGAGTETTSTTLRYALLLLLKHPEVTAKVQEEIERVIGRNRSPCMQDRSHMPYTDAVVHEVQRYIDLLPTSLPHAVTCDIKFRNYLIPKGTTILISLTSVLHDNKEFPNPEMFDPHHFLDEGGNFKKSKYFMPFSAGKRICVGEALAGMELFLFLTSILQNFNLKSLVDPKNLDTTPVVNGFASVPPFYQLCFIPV
PLK1 inh: blocks human PLK1 kinase activity; P53350; recombinant PLK1 kinase, TR-FRET peptide phosphorylation; inhibition, % at 10 µM; 0.53% of 97,000 active;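 active = inhibition of 50% or more in the single-concentration screen; inactive = inhibition below 50%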;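 also: 0% = DMSO max control and 100% = H-89 dihydrochloride min control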
Plk1 PBD FP: Plk1 (human) PBD binding inhibition. 0.13% of 97,000 active. Plk1 PBD phosphopeptide binding, fluorescence polarization. inhibition, %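 (tested at about 20 µM)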. P53350. AID 693; in the data active = inhibition above about 34%, passing the limit was not always enough
CYP2C9 act: increases human cytochrome P450 2C9 activity. recombinant CYP2C9, luciferin-H conversion, luminescence; hits give high values; factor 1 = untreated enzyme, 0 = blocked. activation factor at 5 µM. AID 1024. 1.4% of 96,000 active;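 active = activation factor of 2 or more for CYP2C9 at a 5 µM dose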;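 also: 0 = sulfaphenazole-blocked wells and 1 = vehicle-only wells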
* = called active by the depositor; . = not tested or not shown.

SMILES	CYP2C19 activ	CYP2C19 inh	CYP2C9 inhib	PLK1 inh	Plk1 PBD FP	CYP2C9 act
CC1Cc2ccccc2N1C(=O)Cn1nnc(-c2ccccc2NC(=O)C2CCC2)n1 (stereo not given)	.	.	.	-15	0	.
CCOC(=O)C1=C(C)Nc2ncnn2C1c1cccs1 (stereo not given)	0.8	16	18	1	-26	0.8
COc1ccc(OC)c(-c2nnc(SCC(=O)N3CCCc4ccccc43)o2)c1	0	98*	26	-15	-7	0.7
O=C(C1CCCN1C(=O)c1cccs1)N1CCc2ccccc21 (stereo not given)	0.5	54*	18	-21	27	0.8
CC(=O)Nc1ccc(N2S(=O)(=O)c3ccccc3S2(=O)=O)cc1	0.9	11	-133	.	.	2.3*
COc1ccc(OC)c(C2CC(=O)N3CN(c4ccccc4F)CSC3=C2C#N)c1 (stereo not given)	0.5	47	89*	-22	2	0.1
Cc1ccc(-c2nc(C(=O)NC3CCCCCC3)no2)cc1	.	.	.	-5	-6	.
CCOc1ccc(OCC)c(NC(=O)CN2CCN(CC)CC2)c1	.	.	.	-15	3	.
COc1ccc(NS(=O)(=O)c2ccc(O)c(C(=O)OCC(=O)N3CC(C)OC(C)C3)c2)cc1 (stereo not given)	0.3	71*	82*	-13	-4	0.2
CCCc1cc(=O)[nH]c(/N=C(/NC(=O)c2ccccc2)Nc2ccc3c(c2)OCCO3)n1	.	.	.	-10	9	.
O=C(NNC(=O)c1ccccc1-n1cccc1)c1ccc(Cl)cc1Cl	0.9	13	-93	-4	5	1.9
Cc1occc1-c1nnc(SCC(=O)c2ccccc2)n1CC1CCCO1 (stereo not given)	0.8	15	-3	-8	-14	1
Cc1nc(C)n(CC(O)COc2ccc3cc(Br)ccc3c2)n1 (stereo not given)	0.6	36	-6	8	-23	1.1
c1ccc(CSc2nnc(NC3=NCCCCC3)s2)cc1	0.3	68*	37	-9	5	0.6
CCOC(=O)c1c(C)nc2sc(C(=O)Nc3ccccc3)c(N)c2c1-c1ccc(OC)cc1	0.2	76*	82*	-20	-14	0.2
CCN(Cc1ccccc1)C(=O)CCc1nc(-c2ccc(C)cc2)no1	0.2	81*	88*	-7	-17	0.1
O=C(CCC(=O)N1CCc2ccccc21)N1CCc2ccccc21	.	.	.	-11	-6	.
Cc1nonc1NC(=O)CSc1nc(C2CCCCC2)nc2ccccc12	1	2	50*	-3	-2	0.5
CS(=O)(=O)c1cnc(-c2ccccc2)nc1Oc1ccc(Cl)cc1	0.7	32	14	-6	2	0.9
COc1cc(CNCc2ccccn2)ccc1OCc1ccc(Cl)cc1Cl	0.3	73*	17	-3	-7	0.8
COc1ccc2cc(CN(CC3CCCO3)S(=O)(=O)c3ccc(C(C)=O)cc3)c(=O)[nH]c2c1 (stereo not given)	0.6	35	60*	-15	-25	0.4
Cc1ccc(C(=O)NC(=S)Nc2ccc(S(=O)(=O)N3CCN(C)CC3)cc2)cc1	0.8	18	26	-15	16	0.7
O=C(Nc1nc2c(s1)C(=O)CCC2)c1ccccc1	0.6	41	53*	-3	13	0.5
CC(Oc1ccc2c(-c3ccccc3)cc(=O)oc2c1)C(=O)O (stereo not given)	0.9	9	74*	-6	-1	0.3
COc1ccc(NC(=O)CN2CCN(c3ccc(Cl)cc3)CC2)c(OC)c1	0.5	47	41	-12	-7	0.6
SMILES	CYP2C19 activ	CYP2C19 inh	CYP2C9 inhib	PLK1 inh	Plk1 PBD FP	CYP2C9 act
CCOC(=O)c1ccc(N2C(=O)CC(N3CCOCC3)C2=O)cc1 (stereo not given)	1	-4	8	-8	0	0.9
CC1C(=O)C(C)C(c2ccc3c(c2)OCO3)NC1c1ccc2c(c1)OCO2 (stereo not given)	0	97*	72*	0	14	0.3
CC1=[N+]([O-])C(C)(C)C(C)N(O)C1=O (stereo not given)	1.2	-16	-12	-7	-9	1.1
COc1ccc(OC)c(NC(=O)CCN2CCCCCC2)c1	.	.	.	-7	-8	.
Cn1c(-c2ccccc2)cc(=O)c2ccccc21	0.8	23	3	-4	-4	1
COc1ccc(OC)c(C(C(=O)NCc2ccco2)N(C(=O)Cn2nnc3ccccc32)C(C)C)c1 (stereo not given)	0.4	62*	12	-12	-13	0.9
CC(C)(C)n1nc2c(c1NC(=O)Cc1cccc3ccccc13)CS(=O)C2 (stereo not given)	0.9	5	0	-3	-6	1
O=C(CSc1cc(Cl)ccc1Cl)NCC1CCCO1 (stereo not given)	0.3	74*	-216	-9	-21	3.2*
COc1ccc(C(c2nnnn2C2CCCCC2)N2CCN(c3ccccc3)CC2)cc1 (stereo not given)	0.3	72*	75*	-2	14	0.3
Cn1c(=O)cc(SCC(=O)NCc2ccco2)c2ccccc21	1	4	-38	-12	12	1.4
Nc1cccc2c1C(=O)N(C(=O)c1ccc(S(=O)(=O)N3CCCCCC3)cc1)C2=O	0.7	29	57*	-8	6	0.4
Cc1cc(C)n(C(=O)c2cccc(S(=O)(=O)N3CCOCC3)c2)n1	0.4	59*	34	-2	0	0.7
CC1=C(C(=O)OC(C)C)C(c2cccnc2)C2=C(CCCC2=O)N1 (stereo not given)	0.5	46	32	1	19	0.7
COc1ccc(NC(=O)C(C)N2c3cccc4cccc(c34)S2(=O)=O)cc1OC (stereo not given)	.	.	.	-3	-7	.
COc1ccc(-n2c(SCC(=O)N3CCN(c4ccccc4)CC3)nc3c(c2=O)SCC3)cc1	0.4	57*	70*	-24	13	0.3
O=C1c2ccccc2C(=O)C1c1ccc2ccccc2n1	0.2	82*	74*	.	.	0.3
O=C(CSCc1ccccc1)NCc1ccc2c(c1)OCO2	0.5	54*	91*	-6	-15	0.1
CC(C)OCCCN1CN(S(=O)(=O)c2ccccc2)c2nc3ccccc3nc21	0.1	85*	98*	-2	-23	0
COc1ccc(OCCC(=O)OCC(=O)NCc2ccco2)cc1	0.9	6	4	.	.	1
Fc1ccc(-c2[nH]ncc2-c2nnnn2-c2ccccc2)c(F)c1	0.1	91*	51*	-6	-5	0.5
c1cnc(Oc2ccc3oc4ccccc4c3c2)nc1	0.4	63*	-11	3	-19	1.1
COc1ccccc1-c1cc(-c2ccccc2)nc(SC(C(N)=O)c2ccccc2)c1C#N (stereo not given)	0.9	12	30	-14	26	0.7
COc1ccc(C)cc1-n1nnnc1SCc1csc(C)n1	0	99*	73*	-1	1	0.3
COCCN1CCN(c2cc(-c3ccccc3)nc3cc(-c4cccc(F)c4)nn23)CC1	.	.	.	-19	-6	.
CCOC(=O)c1[nH]c(=O)[nH]c1COC(=O)c1cc2ccccc2o1	0.9	12	57*	-4	2	0.4
CCCC(=O)Nc1nc2ccc(S(=O)(=O)N3CCCCC3)cc2s1	.	.	.	-1	0	.
